The source made the active and inactive calls. The calls were made as follows: active = hit-call score of the fitted dose curve at least 0.9, where 1 is the maximum; inactive = score below 0.9.
Columns and labels:
[1] = ATG_GRE_CIS: Attagene CIS-FACTORIAL HepG2 Assay for human Glucocorticoid Response Elements (GRE) (AID 2282947); conditions: HepG2 GRE cis-reporter, Attagene multiplex mRNA; actives raise or lower the signal
In short: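 Endogenous transcription factor activity is read through cis-element reporter constructs transiently transfected into HepG2 cells. After 24 h treatment, labelled RT-PCR products are resolved by capillary electrophoresis; DMSO sets baseline for bidirectional curve fitting.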

[2] = ATG_ISRE_CIS: Attagene CIS-FACTORIAL HepG2 Assay for human Interferon Regulatory Factor 1 (IRF1) binding to an Interferon-Stimulated Response Element (ISRE) (AID 2282948); conditions: HepG2 ISRE cis-reporter (Attagene), mRNA transcription readout; actives raise or lower the signal
In short: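 Quantitation relies on labelled RT-PCR fragments separated by capillary electrophoresis. Human HepG2 cells bearing cis-promoter reporter constructs were treated 24 h; DMSO served as baseline for bidirectional fitting.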

[3] = ATG_M_32_CIS: Attagene CIS-FACTORIAL HepG2 Assay for M32 Transcription Factor (Internal Marker) (AID 2282949); conditions: HepG2 Attagene cis-factorial M32 reporter, mRNA; actives raise or lower the signal;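 also: background control marker of the multiplexed CIS panel rather than a real target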
In short: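 Following 24 h chemical exposure of HepG2 cells transiently expressing cis-promoter reporter constructs, reporter transcript levels were determined by RT-PCR with fluorescent labelling and capillary electrophoresis, then fitted bidirectionally against DMSO.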

[4] = ATG_M_06_CIS: Attagene CIS-FACTORIAL HepG2 Assay for M06 Transcription Factor (Internal Marker) (AID 2282950); conditions: HepG2 Attagene CIS-FACTORIAL M06 internal marker reporter; actives raise or lower the signal
In short: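 Steps: transfect HepG2 with multiplexed cis-element reporter constructs; dose chemical 24 h; extract RNA with DNase treatment; reverse-transcribe, PCR-amplify, 6-FAM label, HpaI digest; separate fragments by capillary electrophoresis. Activity fitted both directions versus DMSO.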

[5] = biological target: Hypoxia-inducible factor 1-alpha (Homo sapiens) (UniProt Q16665); test: ATG_HIF1a_CIS: Attagene CIS-FACTORIAL HepG2 Assay for human Hypoxia Inducible Factor 1 (HIF1A) (AID 2282951); conditions: HepG2 Attagene cis-factorial HIF1a reporter transcription; actives raise or lower the signal
In short: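 Cis-element reporter constructs were transiently transfected into HepG2 cells, which were treated for 24 h; reporter RNA was reverse-transcribed, amplified, labelled and resolved by capillary electrophoresis.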

[6] = biological target: Hepatocyte nuclear factor 6 (Homo sapiens) (UniProt Q9UBC0); test: ATG_HNF6_CIS: Attagene CIS-FACTORIAL HepG2 Assay for human Hepatocyte Nuclear Factor 6 (HNF6) (AID 2282952); conditions: HepG2 Attagene cis-factorial HNF6 reporter transcription; actives raise or lower the signal
In short: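 Multiplexed mRNA reporter assay in transfected HepG2; 24 h dosing; RT-PCR plus capillary electrophoresis fluorescence; DMSO-referenced bidirectional curve fitting.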

[7] = biological target: Heat shock factor protein 1 (Homo sapiens) (UniProt Q00613); test: ATG_HSE_CIS: Attagene CIS-FACTORIAL HepG2 Assay for human Heat Shock Transcription Factor 1 (HSE) (AID 2282953); conditions: HepG2 HSE cis-reporter, Attagene RNA transcription; actives raise or lower the signal
In short: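 Cells were transfected with cis-element-driven reporter constructs, dosed for 24 h, then total RNA was reverse-transcribed and reporter cDNA amplified, FAM-labelled and digested with HpaI. Fragments were resolved by capillary electrophoresis; gain or loss was fitted against DMSO.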

[8] = ATG_MRE_CIS: Attagene CIS-FACTORIAL HepG2 Assay for human Metal Responsive Element (MRE) (AID 2282954); conditions: HepG2 MRE cis-reporter transcription, Attagene multiplex; actives raise or lower the signal
In short: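 Fluorescent reporter fragments separated by capillary electrophoresis give mRNA induction for the MRE unit after 24 h treatment of transfected HepG2 cells. Endogenous transcription-factor activity is read; DMSO serves as negative control and baseline.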

[9] = biological target: Paired box protein Pax-6 (Homo sapiens) (UniProt P26367); test: ATG_Pax6_CIS: Attagene CIS-FACTORIAL HepG2 Assay for human Paired Box 6 (PAX6) (AID 2282956); conditions: HepG2 CIS-FACTORIAL PAX6 reporter transcription, RNA readout; actives raise or lower the signal
In short: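 After twenty-four hours of chemical exposure, transfected HepG2 cells are harvested for RNA. Cis-promoter reporter transcripts are amplified, fluorescently labelled and sized by capillary electrophoresis, with gain and loss of signal scored against DMSO.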

[10] = ATG_PPRE_CIS: Attagene CIS-FACTORIAL HepG2 Assay for human Peroxisome Proliferator-activated Response Element (PPRE) (AID 2282958); conditions: HepG2 PPRE cis-element reporter, Attagene transcription factor profiling; actives raise or lower the signal
In short: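 DMSO served as negative control and baseline for bidirectional curve fitting. Signal came from PPRE-regulated reporter mRNA in HepG2 cells, measured 24 h post-dosing by RT-PCR, 6-FAM primer extension and capillary electrophoresis.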

[11] = ATG_RORE_CIS: Attagene CIS-FACTORIAL HepG2 Assay for human RAR-related Orphan Receptor Element (RORE) (AID 2282959); conditions: HepG2 Attagene cis-factorial RORE reporter, mRNA; actives raise or lower the signal
In short: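 Transfect HepG2 with MRTUs; treat 24 h; extract RNA; RT with oligo(dT); PCR with reporter-specific primers; 6-FAM primer extension; HpaI digest 2 h at 37 C; capillary electrophoresis. Fit vs DMSO, bidirectional.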

[12] = ATG_Sox_CIS: Attagene CIS-FACTORIAL HepG2 Assay for human SRY-box transcription factor (SOX) (AID 2282960); conditions: HepG2 Attagene cis-factorial SOX reporter, mRNA; actives raise or lower the signal
In short: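 Fluorescence-labelled cDNA fragments from reporter transcripts, sized by CE, give the signal. Cells: HepG2, transiently transfected with cis-regulated reporter units. Exposure 24 h; DMSO negative control; bidirectional curve fitting.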

[13] = biological target: Transcription factor Sp1 (Homo sapiens) (UniProt P08047); test: ATG_Sp1_CIS: Attagene CIS-FACTORIAL HepG2 Assay for human Specificity Protein 1 (Sp1) (AID 2282961); conditions: HepG2 Sp1 cis-reporter transcription, actives raise or lower the signal
In short: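 Chemicals are dosed onto HepG2 cells transfected with multiple cis-promoter reporter constructs, and after 24 h reporter RNA is reverse-transcribed, PCR-amplified and resolved by capillary electrophoresis for fluorescence quantitation; activity is scored up or down against DMSO.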

[14] = ATG_SREBP_CIS: Attagene CIS-FACTORIAL HepG2 Assay for human Sterol Regulatory Element Binding (SREBP) (AID 2282962); conditions: HepG2 Attagene cis-factorial SREBP reporter, mRNA; actives raise or lower the signal
In short: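 Twenty-four hours after chemical dosing of transfected HepG2 cultures, reporter RNA was converted to cDNA, amplified, end-labelled with 6-FAM and resolved by capillary electrophoresis. Responses were fitted relative to DMSO.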

[15] = biological target: Signal transducer and activator of transcription 3 (Homo sapiens) (UniProt P40763); test: ATG_STAT3_CIS: Attagene CIS-FACTORIAL HepG2 Assay for human Signal Transducer and Activator of Transcription 3 (STAT3) (AID 2282963); conditions: HepG2, Attagene cis-factorial STAT3 reporter transcription; actives raise or lower the signal
In short: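 Values derive from bidirectional fits relative to DMSO of reporter mRNA levels, measured by RT-PCR with capillary electrophoresis, in HepG2 cells carrying transiently transfected cis-regulated reporter units and exposed 24 h.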

[16] = ATG_TA_CIS: Attagene CIS-FACTORIAL HepG2 Assay for human TA Basal Promoter (AID 2282964); conditions: HepG2 Attagene CIS-factorial TA basal promoter reporter; actives raise or lower the signal
In short: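 Steps: transfect HepG2 with MRTUs; dose 24 h; isolate RNA, DNase-treat, reverse-transcribe; PCR and FAM-label reporter cDNA; digest with HpaI 2h at 37 C; run capillary electrophoresis. Activity fitted both directions against DMSO.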

[17] = ATG_TCF_b_cat_CIS: Attagene CIS-FACTORIAL HepG2 Assay for human T-Cell-Factor with beta-catenin (TCF/b-cat) (AID 2282965); conditions: HepG2 TCF/beta-catenin cis-reporter transcription, actives raise or lower the signal
In short: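 Cells of the HepG2 line carry transiently transfected reporter units whose promoters respond to endogenous factors. Twenty-four hours post-dosing, reporter mRNA induction is measured by fluorescent RT-PCR and capillary electrophoresis, with DMSO as baseline.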

[18] = ATG_PXRE_CIS: Attagene CIS-FACTORIAL HepG2 Assay for human Pregnane X Receptor Element (PXRE) (AID 2282957); conditions: HepG2 Attagene CIS-FACTORIAL PXRE reporter, mRNA; actives raise or lower the signal
In short: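 Cells: HepG2, transiently transfected reporter units under cis promoter control. Exposure: 24 h. Detection: reporter mRNA via RT-PCR/CE fluorescence; bidirectional fitting, DMSO-referenced.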

[19] = ATG_PBREM_CIS: Attagene CIS-FACTORIAL HepG2 Assay for human Phenobarbital-responsive Enhancer Module (PBREM) (AID 2282955); conditions: HepG2 PBREM cis-reporter, Attagene multiplexed transcription; actives raise or lower the signal
In short: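 Multiplexed cis-reporter readout in human hepatoma HepG2 cells; PBREM-regulated transcript quantified after 24 h exposure by fluorescent RT-PCR fragment analysis. Signal changes up or down fitted relative to DMSO.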

Measured: AC50

Hepatocyte nuclear factor 6 (Homo sapiens), sequence (Q9UBC0 whole entry, looked up): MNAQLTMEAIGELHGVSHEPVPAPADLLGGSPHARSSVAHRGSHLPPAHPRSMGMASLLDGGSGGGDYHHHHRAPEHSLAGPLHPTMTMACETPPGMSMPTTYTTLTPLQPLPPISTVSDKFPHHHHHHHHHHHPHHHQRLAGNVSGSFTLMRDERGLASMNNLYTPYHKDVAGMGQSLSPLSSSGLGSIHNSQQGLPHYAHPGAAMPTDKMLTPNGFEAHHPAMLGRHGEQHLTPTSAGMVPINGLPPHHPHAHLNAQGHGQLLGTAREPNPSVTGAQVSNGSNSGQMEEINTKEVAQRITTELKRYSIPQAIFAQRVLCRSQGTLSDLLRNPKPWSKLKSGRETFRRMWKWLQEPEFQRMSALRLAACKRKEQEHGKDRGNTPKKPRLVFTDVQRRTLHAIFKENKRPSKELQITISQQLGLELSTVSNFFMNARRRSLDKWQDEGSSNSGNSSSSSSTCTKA
Transcription factor Sp1 (Homo sapiens), sequence (P08047 whole entry, looked up): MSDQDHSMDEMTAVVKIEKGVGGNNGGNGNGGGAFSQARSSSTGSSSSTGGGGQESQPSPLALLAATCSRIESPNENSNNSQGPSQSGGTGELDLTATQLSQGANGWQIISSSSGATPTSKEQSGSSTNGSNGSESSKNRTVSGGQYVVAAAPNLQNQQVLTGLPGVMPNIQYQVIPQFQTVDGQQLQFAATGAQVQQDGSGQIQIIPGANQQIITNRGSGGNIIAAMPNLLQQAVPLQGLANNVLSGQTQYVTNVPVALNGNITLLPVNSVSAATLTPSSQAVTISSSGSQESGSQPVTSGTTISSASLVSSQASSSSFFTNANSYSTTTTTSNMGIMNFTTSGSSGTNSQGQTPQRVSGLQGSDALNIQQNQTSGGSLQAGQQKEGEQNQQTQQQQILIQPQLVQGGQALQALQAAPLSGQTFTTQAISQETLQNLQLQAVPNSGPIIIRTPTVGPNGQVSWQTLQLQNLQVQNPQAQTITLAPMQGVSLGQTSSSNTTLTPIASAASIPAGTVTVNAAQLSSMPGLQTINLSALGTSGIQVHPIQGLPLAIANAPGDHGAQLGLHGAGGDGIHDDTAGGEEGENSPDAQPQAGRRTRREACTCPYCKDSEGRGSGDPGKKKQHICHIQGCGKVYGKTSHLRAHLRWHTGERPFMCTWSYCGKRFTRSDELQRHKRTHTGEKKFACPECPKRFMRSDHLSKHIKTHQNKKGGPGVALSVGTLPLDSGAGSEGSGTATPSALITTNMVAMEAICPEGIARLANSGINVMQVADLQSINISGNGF
Paired box protein Pax-6 (Homo sapiens), sequence (P26367 whole entry, looked up): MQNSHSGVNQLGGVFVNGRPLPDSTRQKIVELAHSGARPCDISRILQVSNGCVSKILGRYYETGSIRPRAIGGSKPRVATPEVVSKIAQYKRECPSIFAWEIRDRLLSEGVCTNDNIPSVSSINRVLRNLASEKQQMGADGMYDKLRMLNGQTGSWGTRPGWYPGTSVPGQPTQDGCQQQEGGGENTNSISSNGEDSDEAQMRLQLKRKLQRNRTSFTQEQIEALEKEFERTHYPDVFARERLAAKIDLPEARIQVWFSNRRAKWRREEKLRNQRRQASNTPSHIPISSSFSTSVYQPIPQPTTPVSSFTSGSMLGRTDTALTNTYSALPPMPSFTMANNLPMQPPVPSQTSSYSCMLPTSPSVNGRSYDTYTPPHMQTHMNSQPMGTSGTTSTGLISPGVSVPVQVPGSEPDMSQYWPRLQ
Heat shock factor protein 1 (Homo sapiens), sequence (Q00613 whole entry, looked up, the tested form may be a part): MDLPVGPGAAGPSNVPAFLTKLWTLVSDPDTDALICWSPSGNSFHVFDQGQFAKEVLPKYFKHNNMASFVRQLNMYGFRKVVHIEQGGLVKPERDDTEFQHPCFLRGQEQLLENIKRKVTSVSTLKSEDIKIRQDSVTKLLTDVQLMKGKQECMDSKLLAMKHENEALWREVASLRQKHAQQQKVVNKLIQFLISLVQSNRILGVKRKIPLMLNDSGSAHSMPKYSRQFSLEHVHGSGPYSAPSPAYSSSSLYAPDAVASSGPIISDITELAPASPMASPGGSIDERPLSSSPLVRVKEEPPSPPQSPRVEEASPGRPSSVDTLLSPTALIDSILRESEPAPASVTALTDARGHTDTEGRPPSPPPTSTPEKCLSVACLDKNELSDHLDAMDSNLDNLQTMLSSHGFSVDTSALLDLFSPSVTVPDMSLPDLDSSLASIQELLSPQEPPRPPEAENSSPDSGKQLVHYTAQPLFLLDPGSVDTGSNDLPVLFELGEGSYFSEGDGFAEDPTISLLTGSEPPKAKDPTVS
Signal transducer and activator of transcription 3 (Homo sapiens), sequence (P40763 whole entry, looked up): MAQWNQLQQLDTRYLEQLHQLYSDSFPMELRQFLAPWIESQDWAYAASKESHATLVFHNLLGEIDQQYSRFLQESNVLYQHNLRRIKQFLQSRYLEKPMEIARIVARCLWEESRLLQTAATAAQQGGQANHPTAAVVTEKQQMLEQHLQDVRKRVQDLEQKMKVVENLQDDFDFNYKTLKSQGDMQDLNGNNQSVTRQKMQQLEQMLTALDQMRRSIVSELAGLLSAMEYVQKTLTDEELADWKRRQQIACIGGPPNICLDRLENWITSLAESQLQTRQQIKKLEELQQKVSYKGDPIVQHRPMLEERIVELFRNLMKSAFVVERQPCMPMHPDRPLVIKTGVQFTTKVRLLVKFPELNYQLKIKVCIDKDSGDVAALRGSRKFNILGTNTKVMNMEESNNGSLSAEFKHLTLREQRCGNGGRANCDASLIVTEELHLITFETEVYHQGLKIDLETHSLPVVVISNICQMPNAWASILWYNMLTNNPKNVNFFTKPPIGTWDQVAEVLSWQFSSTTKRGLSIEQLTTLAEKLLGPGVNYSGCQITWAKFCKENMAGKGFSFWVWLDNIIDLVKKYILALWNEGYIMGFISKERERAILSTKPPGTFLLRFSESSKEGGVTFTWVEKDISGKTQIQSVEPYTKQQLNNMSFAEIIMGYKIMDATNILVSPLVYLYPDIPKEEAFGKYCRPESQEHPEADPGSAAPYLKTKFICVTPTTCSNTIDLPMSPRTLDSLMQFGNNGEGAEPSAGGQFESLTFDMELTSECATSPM
Hypoxia-inducible factor 1-alpha (Homo sapiens), sequence (Q16665 whole entry, looked up): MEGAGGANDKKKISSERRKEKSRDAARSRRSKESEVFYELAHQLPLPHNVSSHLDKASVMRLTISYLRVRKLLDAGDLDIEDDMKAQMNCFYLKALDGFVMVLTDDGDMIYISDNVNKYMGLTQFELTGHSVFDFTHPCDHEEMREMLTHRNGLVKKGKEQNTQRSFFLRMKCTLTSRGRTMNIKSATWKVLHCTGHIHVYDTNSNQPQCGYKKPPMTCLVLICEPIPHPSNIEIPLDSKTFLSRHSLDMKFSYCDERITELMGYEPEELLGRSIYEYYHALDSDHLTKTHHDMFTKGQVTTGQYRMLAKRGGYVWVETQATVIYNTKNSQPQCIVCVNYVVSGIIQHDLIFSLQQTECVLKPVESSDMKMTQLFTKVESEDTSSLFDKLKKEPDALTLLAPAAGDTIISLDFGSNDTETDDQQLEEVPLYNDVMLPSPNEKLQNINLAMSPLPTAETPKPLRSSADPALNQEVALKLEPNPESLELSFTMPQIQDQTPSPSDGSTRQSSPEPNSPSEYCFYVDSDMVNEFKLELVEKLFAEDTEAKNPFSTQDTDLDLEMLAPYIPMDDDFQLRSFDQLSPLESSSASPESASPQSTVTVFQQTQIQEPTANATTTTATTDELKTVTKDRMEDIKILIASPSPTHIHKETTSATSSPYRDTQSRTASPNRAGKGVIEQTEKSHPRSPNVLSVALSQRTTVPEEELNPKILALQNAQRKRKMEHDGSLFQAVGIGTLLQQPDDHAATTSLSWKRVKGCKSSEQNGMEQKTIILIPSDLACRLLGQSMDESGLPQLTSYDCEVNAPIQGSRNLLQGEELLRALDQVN

CCC(=O)OCc1ccccc1
not listed: [18] | [19]
inactive: all other assays above

OC[C@H]1O[C@H](O[C@]2(CCl)O[C@H](CCl)[C@@H](O)[C@@H]2O)[C@H](O)[C@@H](O)[C@H]1Cl
not listed: [10] | [14] | [19]
inactive: all other assays above

CC1CCC(C(C)CS)CC1S (stereo unspecified)
active: [1] 55 µM | [5] 53.7 µM | [18] 2.54 µM | [12] 52.9 µM | [13] 52.1 µM | [17] 49.4 µM
not listed: [6] | [19]
inactive: all other assays above

C=CC(=O)OCCOCCOCC
active: [9] 68.4 µM
not listed: [10] | [11] | [18] | [19]
inactive: all other assays above

Cc1cc(C2(c3cc(C)c(O)cc3C)OS(=O)(=O)c3ccccc32)c(C)cc1O
active: [18] 24.2 µM
not listed: [6] | [7] | [10]
inactive: all other assays above

CCCCC(CC)COC(=O)/C=C\C(=O)OCC(CC)CCCC (stereo unspecified)
active: [5] 21.2 µM | [6] 171 µM | [18] 4.85 µM | [10] 100 µM
not listed: [7] | [11] | [17]
inactive: all other assays above

O=C1CCc2ccccc2O1
not listed: [11] | [14] | [19]
inactive: all other assays above

c1ccc2[nH]ccc2c1
active: [18] 29.9 µM
not listed: [6] | [19]
inactive: all other assays above

CCCCCCOC(=O)CCCCC
not listed: [7] | [10] | [11] | [19]
inactive: all other assays above

COCCOCCOCCOCCOCCO
not listed: [7] | [11]
inactive: all other assays above

C=C(C)C(=O)NCCCN(C)C
not listed: [6] | [15] | [19]
inactive: all other assays above

CCCc1ccccc1O
active: [18] 56 µM
not listed: [7] | [10] | [11]
inactive: all other assays above

O=C1CCCCCCCCCCOCCCCO1
active: [5] 179 µM | [8] 180 µM | [18] 26.6 µM
not listed: [7]
inactive: all other assays above

C[C@H]1C[C@H]2[C@@H]3CCC4=CC(=O)C=C[C@]4(C)[C@@]3(F)[C@@H](O)C[C@]2(C)[C@@]1(O)C(=O)COP(=O)(O)O
active: [1] 0.0823 µM
not listed: [15] | [17] | [18] | [19]
inactive: all other assays above

COc1cc(C)cc(O)c1
active: [18] 20.5 µM
not listed: [6] | [11]
inactive: all other assays above

CCC(C)(O)CCC=C(C)C (stereo unspecified)
not listed: [7] | [11] | [19]
inactive: all other assays above

CC(C)=CCC[C@](C)(O)[C@@H]1CC=C(C)CC1
active: [18] 11.1 µM
not listed: [7] | [14] | [16]
inactive: all other assays above
